Test results: PubChem BioAssay (EPA / NIEHS)
Where “and” joins values, the source holds several entries; their conditions need not be identical. Identical values can stand only once. Records with an inconclusive call do not appear. Where a structure was tested more than once in an assay, its records may differ in their call. Calls of active or inactive are those of the source. Rule for the calls, unless noted: active = hit-call score of the fitted dose curve at least 0.9, where 1 is the maximum; inactive = score below 0.9.

Key:
[1] = read-out: Interleukin-8 (IL8), CXCL8 (gene 3576); experiment: BSK_3C_IL8: BioMAP Diversity Plus: 3C Assay for Interleukin-8 (IL8) Biomarker Activity (AID 2283020); conditions: primary human endothelial cells (HUVEC); actives raise or lower the signal
Method in brief: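 IL-8 was measured by ELISA in HUVEC cultures 24 h after chemical dosing, with gain or loss of signal fitted relative to DMSO. Parallel SRB total-protein staining tracked overt cytotoxicity.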

[2] = BSK_3C_SRB: Viability Assessment in the BioMAP Diversity Plus: 3C Assay (AID 2283023); conditions: primary human endothelial cells (HUVEC);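 note: cells read 24 h after compound dosing; fitted both ways against DMSO so a hit may be signal rise or drop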
Method in brief: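 HUVEC, 24 h post-dose; 10% TCA fix, 0.1% SRB stain, A560 nm. Bidirectional curve fit vs DMSO negative control.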

[3] = read-out: Matrix Metallopeptidase 1 (MMP1), MMP1 (gene 4312); experiment: BSK_BE3C_MMP1: BioMAP Diversity Plus: BE3C Assay for Matrix Metallopeptidase 1 (MMP1) Biomarker Activity (AID 2283024); conditions: primary human bronchial epithelial cells; actives raise or lower the signal
Method in brief: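 ELISA measurement of MMP-1 after 24 h compound exposure of primary human bronchial epithelial cells. Changes in either direction fitted relative to DMSO; parallel SRB staining checked overt cytotoxicity.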

[4] = BSK_3C_Vis: BioMAP Diversity Plus: 3C Assay for Morphology Visualization (AID 2283025); conditions: primary human endothelial cells (HUVEC);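 note: fitted both ways so gain or loss versus DMSO counts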;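 for AC50: light microscopy image of cell morphology used as background control; cells imaged 24 h after dosing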
Method in brief: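 Light-microscopy visualization of HUVEC cultures at 24 h post-treatment, with DMSO as baseline for bidirectional fitting.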

[5] = read-out: Pselectin, SELP (gene 6403); experiment: BSK_4H_Pselectin: BioMAP Diversity Plus: 4H Assay for Pselectin Biomarker Activity (AID 2283026); conditions: primary human endothelial cells (HUVEC); actives raise or lower the signal
Method in brief: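 ELISA of surface P-selectin on HUVEC, 24 h after dosing, with parallel SRB staining (0.1% after 10% TCA fixation, 560 nm) for overt cytotoxicity. Activity fitted in both directions relative to DMSO.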

[6] = BSK_4H_SRB: Viability Assessment in the BioMAP Diversity Plus: 4H Assay (AID 2283027); conditions: primary human endothelial cells (HUVEC);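 note: cells exposed to compound for 24 h before staining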;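 for AC50: curves fitted both ways versus DMSO so AC50 may be loss or gain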
Method in brief: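 HUVEC, 24 h post-dose; 10% TCA fix, 0.1% SRB stain, A560 nm. Total protein = overt cytotoxicity, parallel to biomarker read. Bidirectional fit vs DMSO baseline.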

[7] = BSK_BE3C_SRB: Viability Assessment in the BioMAP Diversity Plus: BE3C Assay (AID 2283028); conditions: primary human bronchial epithelial cells;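 for AC50: fitted both ways so AC50 may mark signal gain or loss versus DMSO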
Method in brief: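 Primary human bronchial epithelium; chemical dosing, 24 h; 10% TCA fix, 0.1% SRB stain, A560; bidirectional fit vs DMSO baseline.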

[8] = read-out: Thrombomodulin, THBD (gene 7056); experiment: BSK_3C_Thrombomodulin: BioMAP Diversity Plus: 3C Assay for Thrombomodulin Biomarker Activity (AID 2283029); conditions: primary human endothelial cells (HUVEC); actives raise or lower the signal
Method in brief: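 ELISA measurement of thrombomodulin on HUVEC surface 24 h after chemical dosing; activity fitted in both directions relative to DMSO vehicle.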

[9] = biological target: human Vitamin D Receptor (VDR), VDR (gene 7421) (UniProt P11473); experiment: ATG_VDR_TRANS: Attagene TRANS-FACTORIAL HepG2 Assay for human Vitamin D Receptor (VDR) (AID 2283022; active = hit-call score of the fitted dose curve at least 0.9, where 1 is the maximum)
Method in brief: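 RT-PCR/capillary electrophoresis read-out of reporter mRNA induction in transiently transfected HepG2; 24 h dosing; chimeric NR-Gal4 (TRANS format); gain-of-signal fit against DMSO baseline.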

[10] = read-out: Monokine induced gamma interferon (MIG), CXCL9 (gene 4283); experiment: BSK_3C_MIG: BioMAP Diversity Plus: 3C Assay for Monokine induced gamma interferon (MIG) Biomarker Activity (AID 2283021); conditions: primary human endothelial cells (HUVEC); actives raise or lower the signal
Method in brief: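 ELISA measurement of MIG in human umbilical vein endothelial cells 24 h after treatment. Cytotoxicity tracked by SRB staining in parallel cultures; gain or loss of signal fitted relative to DMSO.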

Measured: AC50

human Vitamin D Receptor (VDR), VDR (gene 7421), sequence (P11473 whole entry, looked up, the tested form may be a part): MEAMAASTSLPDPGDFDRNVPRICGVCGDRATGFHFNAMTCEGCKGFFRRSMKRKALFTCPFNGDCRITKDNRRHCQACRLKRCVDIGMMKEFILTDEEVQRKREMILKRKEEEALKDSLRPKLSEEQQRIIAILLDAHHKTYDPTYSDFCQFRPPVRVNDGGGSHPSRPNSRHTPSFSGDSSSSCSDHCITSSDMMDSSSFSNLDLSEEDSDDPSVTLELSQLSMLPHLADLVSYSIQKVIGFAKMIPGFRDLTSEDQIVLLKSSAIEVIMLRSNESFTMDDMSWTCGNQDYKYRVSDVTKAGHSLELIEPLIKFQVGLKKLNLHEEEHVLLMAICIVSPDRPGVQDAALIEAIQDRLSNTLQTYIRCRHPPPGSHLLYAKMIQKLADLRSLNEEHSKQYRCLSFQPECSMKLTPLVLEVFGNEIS

CC(C)Cc1ccc(C(C)C(=O)O)cc1 (stereo unspecified)
active: [1] 0.0158 µM
not listed: [9] | [10]
inactive: all other assays above

O=C(c1ccc(OCCN2CCCCC2)cc1)c1c(-c2ccc(O)cc2)sc2cc(O)ccc12
active: [1] 20 µM | [2] 18.8 µM | [3] 32.2 µM | [4] 22.3 µM | [5] 25.2 µM | [6] 33.2 µM | [7] 38.1 µM
inactive: [9] | [8]

CC(=O)OCC=C(C)CCC=C(C)CCC=C(C)C
not listed: [10]
inactive: all other assays above

C#C[C@]1(O)CC[C@H]2[C@@H]3CCc4cc(O)ccc4[C@H]3CC[C@@]21C
inactive: [3] | [5] | [7] | [8]
active: [1] 5.33 µM | [2] 6.09 µM | [4] 9.8 µM | [6] 3.99 µM

Nc1ccc(N)c([N+](=O)[O-])c1
not listed: [9] | [10]
inactive: all other assays above

COc1ccccc1NC(=O)CC(C)=O
not listed: [9] | [10]
inactive: all other assays above

c1ccc(OCCOc2ccccc2)cc1
inactive: [1] | [10] | [9] | [2] | [3] | [5] | [6] | [7] | [8]
active: [3] 0.0654 µM

O=S1(=O)CC(Cl)(Cl)C(Cl)(Cl)C1
inactive: [8]
active: [1] 0.548 µM | [2] 5.02 µM | [3] 2.15 µM | [4] 20 µM | [5] 0.194 µM | [6] 0.992 µM | [7] 1.18 µM

CC1(C)[C@H](C=C(Cl)Cl)[C@H]1C(=O)OCc1cccc(Oc2ccccc2)c1
not listed: [10]
inactive: all other assays above

CCCCCCCCCCCCS
active: [1] 20 µM | [2] 26.5 µM | [3] 20 µM | [4] 20 µM | [5] 20 µM | [6] 29.6 µM
inactive: [9] | [7] | [8]

CCC(=O)OCC=Cc1ccccc1
not listed: [10]
inactive: all other assays above

CCCCCCCCCC(=O)OCC
active: [1] 33.2 µM | [2] 32 µM | [4] 14.1 µM | [5] 30.9 µM | [6] 31.5 µM | [8] 29.7 µM
inactive: [9] | [3] | [7]

OCC(F)(OC(F)(F)C(F)(OC(F)(F)C(F)(F)C(F)(F)F)C(F)(F)F)C(F)(F)F (stereo unspecified)
inactive: [1] | [3] | [5] | [7]
active: [1] 6.2 µM | [2] 4.48 µM and 3.3 µM | [3] 2.54 µM | [5] 4.38 µM | [6] 5.19 µM and 3.7 µM | [8] 4.76 µM and 2.31 µM

CCCCN(CCO)CCO
not listed: [4] | [10]
inactive: all other assays above

CCCCOCCOCCO
not listed: [9] | [10]
inactive: all other assays above

CCCO[Si](OCCC)(OCCC)OCCC
not listed: [4]
inactive: all other assays above

COC(=O)c1ccc(C(=O)OC)cc1
not listed: [10]
inactive: all other assays above

O=C(O)C(F)(F)OC(F)(F)C(F)(F)OC(F)(F)C(F)(F)C(F)(F)C(F)(F)F
active: [2] 46 µM | [3] 19.9 µM and 21.3 µM
inactive: [1] | [2] | [5] | [6] | [7] | [8]
